Screening results deposited in PubChem BioAssay by National Center for Advancing Translational Sciences (NCATS).
GCN5L2 inh = qHTS Assay for Inhibitors of GCN5L2 | GCN5L2 HAT assay, ThioGlo1 CoA-SH fluorescence | Potency, µM (top dose mostly 58.9 µM), usual class: inhibitors | 390,000 tested, 0.21% active | AID 504327, 2011
Target sequence (Q92830 whole entry, looked up): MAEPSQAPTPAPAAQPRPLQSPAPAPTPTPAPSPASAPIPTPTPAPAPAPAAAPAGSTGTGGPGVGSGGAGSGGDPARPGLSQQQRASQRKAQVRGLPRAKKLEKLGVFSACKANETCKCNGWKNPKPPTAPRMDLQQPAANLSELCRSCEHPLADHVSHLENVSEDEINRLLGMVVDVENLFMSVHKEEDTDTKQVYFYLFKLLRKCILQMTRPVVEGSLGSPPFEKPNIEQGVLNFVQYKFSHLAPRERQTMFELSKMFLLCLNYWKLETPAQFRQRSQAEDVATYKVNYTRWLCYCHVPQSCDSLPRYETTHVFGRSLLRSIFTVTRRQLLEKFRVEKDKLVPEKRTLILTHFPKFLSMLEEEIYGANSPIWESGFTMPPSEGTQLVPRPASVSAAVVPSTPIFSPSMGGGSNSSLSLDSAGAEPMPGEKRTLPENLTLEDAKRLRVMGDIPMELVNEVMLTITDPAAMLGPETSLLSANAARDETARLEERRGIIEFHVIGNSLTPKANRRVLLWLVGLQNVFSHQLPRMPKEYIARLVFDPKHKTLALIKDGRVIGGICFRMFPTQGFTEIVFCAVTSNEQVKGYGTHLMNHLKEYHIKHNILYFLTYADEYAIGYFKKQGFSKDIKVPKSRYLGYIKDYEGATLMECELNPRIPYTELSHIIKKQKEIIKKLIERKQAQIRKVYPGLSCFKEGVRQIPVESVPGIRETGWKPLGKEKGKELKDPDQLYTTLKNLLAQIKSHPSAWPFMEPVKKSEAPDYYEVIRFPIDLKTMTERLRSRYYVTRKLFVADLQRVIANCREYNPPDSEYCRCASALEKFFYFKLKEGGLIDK
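GCN5L2 (20nM final) in 50mM HEPES, 0.1mM EDTA pH 7.5, 0.01% Tween-20 was preincubated 15 min at room temperature with compound, then given ThioGlo1 (50uM), H3(1-25) peptide (75uM) and acetyl-CoA (70uM); CoA-thiol fluorescence (Ex340/Em540) was read at 0 and 20 min.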
TDP1 cell noCPT = qHTS for Inhibitors of human tyrosyl-DNA phosphodiesterase 1 (TDP1): qHTS in cells in absence of CPT | DT40 Tdp1-/- hTDP1 cells, no CPT, ATP luminescence, 48 h | Potency, µM (highest dose often 46.2 µM), most hits filed as inhibitors | 420,000 tested, 15% active; note: nearly all actives have a fitted effect of over 55% in size
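Cells were dispensed at 400 per well, compounds added by pin tool, plates incubated ≥48 hr at 37 °C, then CellTiter-Glo added for 30 min at room temperature before luminescence reading. Line: DT40 Tdp1-/- complemented with hTDP1; camptothecin omitted.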
TDP1 inh = qHTS Assay for Inhibitors of Tyrosyl-DNA Phosphodiesterase (TDP1) | Tyrosyl-DNA phosphodiesterase 1 (Homo sapiens), Q9NUW8 | Potency, µM (highest dose often 130 µM), most hits filed as inhibitors | 350,000 tested, 0.28% active | recombinant TDP1, AlphaScreen DNA substrate cleavage; note: nearly all actives have a fitted effect of over 40% in size
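Recombinant E. coli-expressed Tdp1 (1 nM) preincubated with compound 15 min at RT, then 5'-biotin/3'-phosphotyrosine-FITC DNA substrate (15 nM) added for 5 min. AlphaScreen beads (10 ug/ml) added, 10 min RT; tyrosine-FITC cleavage read as signal loss.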
VDR inh = Inhibitors of the vitamin D receptor (VDR): qHTS | 400,000 tested, 0.93% active | Vitamin D3 receptor (Homo sapiens), P11473 | Potency, µM, most hits filed as inhibitors | AID 504847, 2011 | VDR-SRC2-3 peptide fluorescence polarization, 2 h
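Fluorescence polarization assay of small-molecule disruption of VDR binding to coregulator peptide SRC2-3. Compounds and controls pin-transferred, then read after 2 h incubation at ambient room temperature.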
DT40 TDP1 CPT = qHTS for Inhibitors of human tyrosyl-DNA phosphodiesterase 1 (TDP1): qHTS in cells in presence of CPT; chicken DT40 Tdp1-/-;hTDP1 cells + 20 nM CPT, ATP luminescence, 48 h; Potency, µM (highest dose often 46.2 µM), most hits filed as inhibitors; 420,000 tested, 12% active; AID 686979, 2013; note: nearly all actives have a fitted effect of over 55% in size
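Chicken DT40 Tdp1-/- cells complemented with human TDP1, 400 cells/well, exposed to compounds plus 20 nM camptothecin for at least 48 h at 37 C; viability read as ATP content by CellTiter-Glo luminescence.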
PLK1 PBD inh = qHTS for Inhibitors of PLK1-PDB (polo-like kinase 1 - polo-box domain): Primary Screen | Serine/threonine-protein kinase PLK1 (Homo sapiens), P53350 | Plk1 PBD binding of FITC phosphopeptide, fluorescence polarization | Potency, µM, hits mostly inhibitors | 360,000 tested, 2.8% active | AID 720504, 2013; note: series mostly up to about 57 µM; nearly all actives have a fitted effect of over 65% in size
A number is an active result; - = inactive; ? = inconclusive; . = not tested or not shown; [ ] = dose if it differs, or a comment. Rows were chosen to be rich in hits. Some 18% of all compounds tested hit in one or more screens of this group. Calls come from the whole dose curve; as a rule, active = well fitted curve in the direction sought with a large enough effect; inconclusive = small, poorly fitted or top-dose-only effect, or another doubt; inactive = no such curve, though single readings can be large; an effect the other way counts as inactive or inconclusive.

SMILES	GCN5L2 inh	TDP1 cell noCPT	TDP1 inh	VDR inh	DT40 TDP1 CPT	PLK1 PBD inh
COc1ccccc1NC(=O)CSc1nncs1	-	-	-	-	-	-
COC(=O)c1ccccc1NC(=O)CSc1nc2ccsc2c(=O)n1Cc1ccc(C(=O)O)cc1	.	-	.	.	-	-
Cn1cccc1C(=O)N1CCC2(CCCN(C(=O)Nc3cccc(C#N)c3)C2)CC1	-	-	.	-	-	.
Cc1cccc2c1-c1sc(C(=O)N(C)c3cccc(C(F)(F)F)c3)cc1CO2	-	23µM	-	-	?	.
CCCC(C(=O)Nc1cc(C)c(Cl)cc1OC)N1Cc2ccccc2C1=O (stereo not given)	-	?	-	-	?	.
Cc1ccc(C(=O)N2CCN(c3ccc(NC(=S)NC(=O)Cc4ccccc4)cc3)CC2)cc1	-	?	-	-	35µM	-
CC(=O)C(Sc1ncnc2sc3c(c12)CCCC3)C(C)=O	-	?	-	-	13µM	-
CCCn1nc(C(=O)Nc2ccc(-n3cnnn3)cc2)c2ccccc2c1=O	-	12µM	-	-	?	-
COc1cc(C(=S)N(C)C)ccc1O	-	?	-	-	?	9.5µM
CCNC(=O)c1nn(-c2ccccc2C)nc1CO	-	-	-	-	-	.
Cc1ccc(S(=O)(=O)N2CCC(=O)N([C@H](COCc3cccc(Cl)c3)Cc3ccccc3)CC2)cc1	.	21µM	.	.	?	-
COc1ccc(OC)c(/C=N/NC(=O)c2cc3c(OC)cc(OC)cc3[nH]2)c1	-	?	-	-	?	-
CCOC(=O)c1sc(NC(=O)c2cc3ccccc3o2)nc1C	-	-	-	-	-	-
COc1ccc(C(=O)NCc2nnc(SCC(=O)Nc3nc4ccccc4s3)o2)cc1	-	?	-	-	29µM	-
CC(C)(C)c1ccc(-c2cc(C(=O)NNC(=O)Nc3ccccc3)c3ccccc3n2)cc1	-	21µM	-	-	?	?
CC1=C(/C=C/C(=C/C=C/C(C)=C/C(=O)O)c2ccc(C)cc2)C(C)(C)CCC1	-	.	-	22µM	.	.
CC(Cc1ccccc1)=NNc1ccc([N+](=O)[O-])cc1[N+](=O)[O-]	.	7.31µM	.	-	16.4µM	-
CN(C)S(=O)(=O)c1ccc(C(=O)OCC(=O)N2CC3(C)CC2CC(C)(C)C3)cc1 (stereo not given)	-	-	-	-	?	-
Cc1ccc2oc3c(c(=O)c2c1)C(c1ccc(F)cc1)N(Cc1ccc2c(c1)OCO2)C3=O (stereo not given)	-	-	-	-	-	.
O=[N+]([O-])c1cc(-c2nc(-c3ccccc3)no2)ccc1N1CCN(c2ccccc2)CC1	-	?	-	-	-	.
COc1ccc(/C=N/NC(=O)c2ccn[nH]2)cc1COc1ccc(Cl)cc1	-	?	-	-	?	-
Cc1ccc(S(=O)(=O)N2CCC(=O)N(C(COCc3cccc(C(F)(F)F)c3)Cc3ccccc3)CC2)cc1 (stereo not given)	-	21µM	-	-	?	-
C=C(c1ccc(O)cc1)c1ccc(O)cc1	-	?	-	-	-	-
Cc1ccc2c(c1)CCCN2C(=O)CCc1nc2ccccc2c(=O)[nH]1	-	?	-	-	0.46µM	-
CC(C)c1ccc(NC(=O)Cc2ccc(NC(=O)N3CCCCc4ccccc43)cc2)cc1	-	20.6µM	-	-	18.4µM	.
SMILES	GCN5L2 inh	TDP1 cell noCPT	TDP1 inh	VDR inh	DT40 TDP1 CPT	PLK1 PBD inh
O=C1c2ccc(Cl)cc2S(=O)(=O)c2cccc(C(=O)N3CCC(Cc4ccccc4)CC3)c21	?	23µM	-	-	?	-
O=C(C=Cc1ccccn1)c1ccccc1O	.	3.7µM	.	56µM	2.9µM	21µM
CC(=O)NC1=NN(C(C)=O)C2(S1)C(=O)N(CC(C)C)c1ccc(C)cc12 (stereo not given)	-	-	-	-	-	-
COc1ccc(C2=C(SC)CC2=NC(C)(C)C)cc1	-	?	-	-	-	?
CC1(C(=O)NCc2cccc3ccccc23)CCN1Cc1ccc2ccccc2c1 (stereo not given)	.	18.4µM	.	.	18.4µM	-
O=C(Nc1cc(F)ccc1F)C1CCN(C(=O)c2cnn(-c3ccccc3)c2-n2cccc2)CC1	-	25.9µM	-	-	?	.
Cc1cccc(CNC(=O)c2cnn(-c3nccc(-c4cc(C)sc4C)n3)c2C)n1	.	-	.	.	-[9.04 µM]	.
Cc1c(CN2CCCC(CO)(Cc3cccc(Cl)c3)C2)cnn1C (stereo not given)	-	-	-	-	-	-
CC(C)Oc1ccc(CC(=O)NNC(=S)Nc2ccccc2)cc1	-	?	.	-	?	-
COCC1CCCN(C(=O)c2ccc3nc(Cc4cccc(Cl)c4)oc3c2)C1 (stereo not given)	-	15µM	-	-	26µM	-
COc1ccc2[nH]c(=O)c(CN(C(=O)c3cccnc3)c3ccccc3C)cc2c1	-	-	.	-	-	-
CC(=O)Nc1ccc(-c2ccnc3c2CC(C)(C(=O)Nc2ccc4c(c2)OCO4)O3)cc1 (stereo not given)	.	?	.	.	18µM	-
COc1cccc2cc(-c3nc4ccccc4[nH]3)c(=O)oc12	?	?	.	-	-	-
N=C1C(c2ccccc2)=C(O)CN1c1cccc(S(N)(=O)=O)c1	-	-	-	-	-	-
Cc1cc(Cl)c2oc(C(=O)N(C)Cc3nccn3C)c(C)c2c1	-	7.3µM	.	-	16µM	-
CC(C)[C@H](NS(=O)(=O)c1ccc(Cl)cc1)C(=O)OCC(=O)c1c(N)n(C)c(=O)n(C)c1=O	-	21µM	-	-	?	-
CC(=O)N1c2ccc(S(=O)(=O)NCC3CCC(C(=O)Nc4ccccc4C)CC3)cc2CC1C (stereo not given)	-	20.6µM	-	-	25.9µM	.
N#Cc1ccc(NC(=S)/N=C(\N)c2ccccc2)cc1	.	?	.	.	?	-
O=C(O)c1c(C(=O)O)c(-c2ccc(F)cc2)n2c1CCC2	-	-	.	-	-	-
CC(C)(C)NCC(O)COc1nsnc1N1CCOCC1 (stereo not given)	.	.	-	.	.	.
CCOc1ccc(NC(=O)CSc2nnc(-c3ccccc3Cl)n2Cc2ccco2)cc1	-	18µM	-	-	21µM	-
Cc1cc(C)c(O)c(-c2cc(C(=O)Nc3ccc(S(=O)(=O)N4CCOCC4)cc3)[nH]n2)c1	-	16.4µM	-	-	16.4µM	-
CC1(C(=O)NS(=O)(=O)C2CC2)CCN(C(=O)COCc2ccccc2)C1 (stereo not given)	.	-	.	.	-	-
O=C(Nc1ccc2nc(SCC(=O)N3CCOCC3)sc2c1)c1ccc(Br)cc1	-	2.3µM	-	-	?	.
COc1ccc(C2CC(=O)c3cc(-c4nc(-c5ccc(Cl)cc5)cs4)c(=O)[nH]c3C2)cc1 (stereo not given)	-	-	-	-	-	.
